Records with an inconclusive call do not appear. Calls of active or inactive are those of the source. Unless noted, the call rests on the fitted dose curve; in most records, active means well fitted curve in the direction sought with a large enough effect; inconclusive means small, poorly fitted or top-dose-only effect, or another doubt; inactive means no such curve, though single readings can be large; an effect the other way counts as inactive or inconclusive.
What was measured:
[1] = AP1 Signaling Pathway (AID 357; active means well fitted curve in either direction with a large enough effect, not every such curve was filed as active;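 further: ME-180 reporter cells stimulated with EGF at its EC50 level; on the % scale 0 is the no-effect control and ±100 the full control effect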); settings: ME-180 AP-1-bla reporter, EGF-induced, beta-lactamase ratio, 5 h; at 17.2 µM (top of the series) unless noted
Method in brief: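 A ratiometric CCF4 readout (405 nm excitation; 460 and 530 nm emission) quantified AP-1-driven beta-lactamase in ME-180 cells after 5 h with compound and EC50 EGF; AC50 values were derived for activators and inhibitors.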

[2] = NFAT Signaling Pathway (AID 444; active means well fitted curve in either direction with a large enough effect, not every such curve was filed as active;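 further: carbachol stimulus at about its EC50 of 1 µM final; on the % scale 0 is the no-effect control and ±100 the full control effect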); settings: Jurkat NFAT-bla M1, carbachol, beta-lactamase ratio, 5 h; at 17.2 µM (top of the series) unless noted
Method in brief: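 Jurkat cells carrying an NFAT-driven β-lactamase reporter and co-transfected muscarinic M1 receptor were treated with compound plus carbachol (1 uM final, an EC50 level) for 5 h at 37 °C. CCF4 loading followed for 1 h at RT; 460/530 nm ratio gave %activity.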

[3] = Stat Signaling Pathway (AID 446; active means well fitted curve in either direction with a large enough effect, not every such curve was filed as active;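 further: ME-180 cervical cancer cells given 40 pM IL-6 alongside compound; SIE-controlled beta-lactamase reporter measured as 460/530 nm FRET emission ratio; on the % scale 0 is the no-effect control and ±100 the full control effect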)
Method in brief: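 ME-180 cells carrying a SIE-driven beta-lactamase reporter are stimulated with 40 pM IL-6 for 5 h at 37C in the presence of compound. The 460/530 nm FRET substrate ratio is read after 2.5 h at RT. Data are normalised to 300 pM IL-6 and to 125 nM JAK inhibitor controls.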

[4] = biological target: Glucocorticoid receptor (Homo sapiens) (UniProt P04150); experiment: GR-GFP Redistribution (AID 450;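 active means compounds whose dose series gives a full or clear partial fitted curve of increased nuclear translocation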; further: potency means the concentration at half of the fitted maximal effect); settings: U2OS GR-GFP nuclear translocation, laser cytometry, 2 h
Chain of Glucocorticoid receptor (Homo sapiens) (P04150 whole entry, looked up, the tested form may be a part): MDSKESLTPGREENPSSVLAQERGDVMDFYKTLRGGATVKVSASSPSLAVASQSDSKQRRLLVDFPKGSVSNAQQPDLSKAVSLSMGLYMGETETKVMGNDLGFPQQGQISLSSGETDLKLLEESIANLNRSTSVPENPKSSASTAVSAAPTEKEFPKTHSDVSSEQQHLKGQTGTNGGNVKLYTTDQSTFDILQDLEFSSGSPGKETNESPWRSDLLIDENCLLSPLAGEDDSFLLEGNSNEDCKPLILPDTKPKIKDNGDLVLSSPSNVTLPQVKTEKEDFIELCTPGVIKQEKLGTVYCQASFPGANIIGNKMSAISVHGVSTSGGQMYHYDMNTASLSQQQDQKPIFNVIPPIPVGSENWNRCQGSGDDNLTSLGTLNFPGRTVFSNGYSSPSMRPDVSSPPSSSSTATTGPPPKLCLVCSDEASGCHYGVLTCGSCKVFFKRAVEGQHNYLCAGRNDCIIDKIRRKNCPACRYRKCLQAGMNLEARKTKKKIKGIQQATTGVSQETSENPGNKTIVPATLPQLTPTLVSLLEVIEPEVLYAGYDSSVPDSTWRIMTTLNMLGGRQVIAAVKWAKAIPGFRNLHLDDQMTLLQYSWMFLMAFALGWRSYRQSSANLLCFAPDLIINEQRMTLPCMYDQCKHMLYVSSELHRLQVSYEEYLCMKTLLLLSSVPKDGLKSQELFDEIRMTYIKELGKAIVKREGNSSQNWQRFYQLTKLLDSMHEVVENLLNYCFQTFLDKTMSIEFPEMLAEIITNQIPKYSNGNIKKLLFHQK

[5] = biological target: Cytochrome P450 1A2 (Homo sapiens) (UniProt P05177); experiment: p450-cyp1a2 (AID 410; calls by dose curve; further: potency means the concentration at half of the fitted maximal effect;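 on activity change, negative = inhibition: -100% = full effect of reference inhibitor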)
Chain of Cytochrome P450 1A2 (Homo sapiens) (P05177 whole entry, looked up): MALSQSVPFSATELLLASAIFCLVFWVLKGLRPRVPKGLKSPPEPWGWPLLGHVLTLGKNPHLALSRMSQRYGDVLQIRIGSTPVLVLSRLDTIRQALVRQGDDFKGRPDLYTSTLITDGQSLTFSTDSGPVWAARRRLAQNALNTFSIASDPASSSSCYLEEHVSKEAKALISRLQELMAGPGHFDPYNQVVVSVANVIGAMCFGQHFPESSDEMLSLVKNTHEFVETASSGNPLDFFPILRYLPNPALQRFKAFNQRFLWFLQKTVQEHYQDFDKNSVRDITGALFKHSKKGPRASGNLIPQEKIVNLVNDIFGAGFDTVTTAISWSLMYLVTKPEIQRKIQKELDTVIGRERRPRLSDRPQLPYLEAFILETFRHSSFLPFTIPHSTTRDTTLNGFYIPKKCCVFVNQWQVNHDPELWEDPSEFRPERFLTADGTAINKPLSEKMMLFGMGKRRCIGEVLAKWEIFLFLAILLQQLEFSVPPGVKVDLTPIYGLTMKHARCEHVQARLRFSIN
Method in brief: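 Human CYP1A2 (20nM) demethylated Luciferin-ME at its Km (100uM) in 100mM KPO4. After 10 min compound preincubation, NADPH regeneration ran the reaction 60 min at room temperature. Luciferin was read by luminescence, normalized to 57 uM furafylline.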

[6] = biological target: Mitogen-activated protein kinase 10 (Mus musculus) (UniProt Q61831); experiment: JNK3 AlphaScreen Assay (AID 530; active means well fitted curve in either direction with a large enough effect, not every such curve was filed as active;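 further: kinase came from lysate of stimulated human HepG2 cells; signal reports phosphorylation of biotinylated GST-cJun 1-79 at Ser73 with 10 µM ATP; on the % scale 0 is the no-effect control and ±100 the full control effect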)
Method in brief: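 JNK3 came from HepG2 lysates pre-activated with IL-1beta and TNF-alpha and phosphorylated biotinylated GST-cJun (1-79) at 10 uM ATP, pH 7.6, room temperature. Compounds were titrated. AlphaScreen signal used anti-phospho-cJun (Ser73) antibody.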

[7] = biological target: 3',5'-cyclic-AMP phosphodiesterase 4B (Homo sapiens) (UniProt Q07343); experiment: qHTS Assay for Inhibitors of PDE-IV (AID 607; active means well fitted activation curve with a large enough effect in the main read-out, with a control signal flat, not every such curve was filed as active; further: % of control where 0% means no effect)
Chain of 3',5'-cyclic-AMP phosphodiesterase 4B (Homo sapiens) (Q07343 whole entry, looked up): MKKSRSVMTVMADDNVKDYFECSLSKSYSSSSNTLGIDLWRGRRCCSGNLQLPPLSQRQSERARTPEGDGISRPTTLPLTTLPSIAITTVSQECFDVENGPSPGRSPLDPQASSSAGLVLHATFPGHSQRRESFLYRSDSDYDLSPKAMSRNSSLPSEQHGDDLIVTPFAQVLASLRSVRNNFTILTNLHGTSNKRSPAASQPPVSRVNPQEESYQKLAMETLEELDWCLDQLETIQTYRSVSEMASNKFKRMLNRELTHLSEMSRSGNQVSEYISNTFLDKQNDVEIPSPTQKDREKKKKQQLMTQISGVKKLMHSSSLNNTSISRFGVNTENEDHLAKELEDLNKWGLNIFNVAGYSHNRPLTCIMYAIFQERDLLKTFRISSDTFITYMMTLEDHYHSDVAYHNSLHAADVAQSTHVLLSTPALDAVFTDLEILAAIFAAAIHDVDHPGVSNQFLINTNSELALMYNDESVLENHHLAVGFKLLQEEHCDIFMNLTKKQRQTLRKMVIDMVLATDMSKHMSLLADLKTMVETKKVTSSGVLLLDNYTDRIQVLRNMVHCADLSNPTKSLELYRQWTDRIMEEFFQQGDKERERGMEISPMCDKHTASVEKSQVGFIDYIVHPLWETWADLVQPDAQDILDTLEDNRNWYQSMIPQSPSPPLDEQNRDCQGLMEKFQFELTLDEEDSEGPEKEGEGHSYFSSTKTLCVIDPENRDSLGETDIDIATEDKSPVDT
Method in brief: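 HEK293 ACTOne cells with CNG channel (1000/well), endogenous PDE4; membrane potential dye, compounds up to 22.9 uM final. Fluorescence Ex 535/Em 590; RO 20-1724 (100 uM final) as reference.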

[8] = biological target: Cytochrome P450 2C9 (Homo sapiens) (UniProt P11712); experiment: qHTS Assay for Inhibitors and Substrates of Cytochrome P450 2C9 (AID 883); further: on the % scale 0 is the no-effect control and ±100 the full control effect; nearly all actives have a fitted effect of over 60% in size
Method in brief: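 Human CYP2C9 (10nM) hydroxylated Luciferin-H (100uM, at its KM) to luciferin in 25mM KPO4. Compound was preincubated 10 min at 37C, then NADPH regeneration started a 60 min reaction at 37C. Luminescence was read after detection reagent, normalized to 57uM sulphaphenazole.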

[9] = biological target: Cytochrome P450 3A4 (Homo sapiens) (UniProt P08684); experiment: qHTS Assay for Activators of Cytochrome P450 3A4 (AID 885); further: nearly all actives have a fitted effect of over 65% in size
Method in brief: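 Human CYP3A4 (20 nM) with Luciferin-PPXE at 25 uM (its KM) in 200 mM KPO4; 10 min compound preincubation, then NADPH regeneration and 60 min reaction at RT. Luciferin read by luminescence; normalized to 57 uM ketoconazole full inhibition.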

[10] = qHTS Assay for Identification of Small Molecule Antagonists for NFkB Signaling Pathway (AID 895; active means well fitted inhibition curve with a large enough effect in the signal ratio, with a control signal flat, not every such curve was filed as active; the % refers to the signal ratio; further: on the % scale 0 is the no-effect control and ±100 the full control effect)
Method in brief: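 NFkB-bla ME-180 cervical carcinoma cells with beta-lactamase reporter under NFkB response element; compounds added, then TNF alpha at 10 pM final (EC50), 5 h at 37 C. LiveBLAzer substrate 2 h, room temperature; emission 460/530 nm at 405 nm excitation.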

[11] = biological target: Muscarinic acetylcholine receptor M1 (Rattus norvegicus) (UniProt P08482); experiment: qHTS Assay for Antagonists of Acetylcholine Muscarinic M1 Receptor: Kinetic Measurement of Intracellular Calcium Response (AID 943);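 further: Fluo-4 calcium signal as peak divided by basal fluorescence over 4 min; nearly all actives have a fitted effect of over 75% in size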
Chain of Muscarinic acetylcholine receptor M1 (Rattus norvegicus) (P08482 whole entry, looked up): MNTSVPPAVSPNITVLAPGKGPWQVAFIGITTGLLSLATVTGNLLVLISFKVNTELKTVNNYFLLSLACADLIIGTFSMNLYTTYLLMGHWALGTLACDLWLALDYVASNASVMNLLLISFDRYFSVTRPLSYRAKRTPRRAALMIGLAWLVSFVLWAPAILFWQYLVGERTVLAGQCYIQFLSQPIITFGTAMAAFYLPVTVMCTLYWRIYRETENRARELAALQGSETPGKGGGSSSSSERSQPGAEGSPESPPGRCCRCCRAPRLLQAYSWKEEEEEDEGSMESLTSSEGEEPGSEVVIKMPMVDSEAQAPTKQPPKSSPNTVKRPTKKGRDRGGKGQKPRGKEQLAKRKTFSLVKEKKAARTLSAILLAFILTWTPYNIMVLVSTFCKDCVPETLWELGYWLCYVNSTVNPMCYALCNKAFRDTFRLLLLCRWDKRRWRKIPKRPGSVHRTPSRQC
Method in brief: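 CHO cells stably expressing rat M1 were loaded with no-wash Fluo-4 dye for 1 h at 37C, pre-incubated 10 min with compound, then challenged with EC80 carbachol (100 nM final); kinetic calcium read 4 min, peak/basal ratio.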

[12] = biological target: Pyruvate kinase (Leishmania mexicana) (UniProt Q27686); experiment: qHTS Validation Assay for Inhibitors of Leishmania Mexicana Pyruvate Kinase (AID 945);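 further: 0% = DMSO only neutral control wells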
Chain of Pyruvate kinase (Leishmania mexicana) (Q27686 2-499 E452W): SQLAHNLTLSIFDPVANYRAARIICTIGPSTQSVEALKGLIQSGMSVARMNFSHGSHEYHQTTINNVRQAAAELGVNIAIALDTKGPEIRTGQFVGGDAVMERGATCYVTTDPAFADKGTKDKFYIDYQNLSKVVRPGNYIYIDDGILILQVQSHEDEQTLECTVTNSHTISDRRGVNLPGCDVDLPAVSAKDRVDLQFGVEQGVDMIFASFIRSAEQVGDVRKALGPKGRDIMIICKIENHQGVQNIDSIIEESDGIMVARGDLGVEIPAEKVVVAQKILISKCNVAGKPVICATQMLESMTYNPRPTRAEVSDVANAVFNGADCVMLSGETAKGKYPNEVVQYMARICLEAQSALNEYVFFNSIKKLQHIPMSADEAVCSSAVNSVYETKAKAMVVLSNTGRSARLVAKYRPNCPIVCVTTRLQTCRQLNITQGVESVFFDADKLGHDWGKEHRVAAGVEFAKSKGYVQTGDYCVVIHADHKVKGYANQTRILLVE
Method in brief: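 LmPYK E451W 0.2 nM; 0.5 mM PEP, 0.1 mM ADP, 7 mM MgCl2, 50 mM KCl, imidazole pH 7.2, 0.01% Tween 20, 0.05% BSA; 1 h RT; PKLight luminescence; DMSO-normalized.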

[13] = biological target: Pyruvate kinase PKM (Homo sapiens) (UniProt P14618); experiment: qHTS Assay for Activators of Human Muscle Pyruvate Kinase (AID 954; active means well fitted curve in the direction sought with a large enough effect, not every such curve was filed as active;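 further: 0% = uninhibited enzyme and -100% = no enzyme or full thiadiazolimine inhibition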)
Chain of Pyruvate kinase PKM (Homo sapiens) (P14618 whole entry, looked up): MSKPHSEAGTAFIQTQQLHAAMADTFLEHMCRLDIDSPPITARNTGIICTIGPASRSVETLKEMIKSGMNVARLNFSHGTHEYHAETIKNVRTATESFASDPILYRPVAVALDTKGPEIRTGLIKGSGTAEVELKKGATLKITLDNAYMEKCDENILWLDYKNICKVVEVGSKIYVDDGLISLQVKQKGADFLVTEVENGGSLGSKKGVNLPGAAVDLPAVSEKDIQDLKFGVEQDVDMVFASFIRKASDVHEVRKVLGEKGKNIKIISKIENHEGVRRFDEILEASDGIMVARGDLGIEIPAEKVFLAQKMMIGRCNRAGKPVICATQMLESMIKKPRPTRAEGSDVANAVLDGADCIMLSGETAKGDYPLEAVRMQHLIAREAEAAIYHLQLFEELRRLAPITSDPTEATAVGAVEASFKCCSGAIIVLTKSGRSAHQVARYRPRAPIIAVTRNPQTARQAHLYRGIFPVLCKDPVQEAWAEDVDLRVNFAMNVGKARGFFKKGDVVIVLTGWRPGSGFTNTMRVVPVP
Method in brief: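 Purified human PKM2 (0.1 nM) with 0.5 mM PEP (Km) and 0.1 mM ADP in 50 mM imidazole pH 7.2, KCl, MgCl2, 1 h at room temperature; ATP formed read by coupled luciferase luminescence. Normalized to no-enzyme/110 uM thiadiazolimine inhibition; 0.3 nM enzyme column for activation.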

[14] = biological target: Alpha-galactosidase (Coffea arabica) (UniProt Q42656); experiment: Counterscreen for Glucocerebrosidase Inhibitors: qHTS Assay for Coffee Bean alpha-Galactosidase at pH 4.5 (AID 957);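 further: plate controls were enzyme alone for no effect and no enzyme for full effect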
Chain of Alpha-galactosidase (Coffea arabica) (Q42656 whole entry, looked up): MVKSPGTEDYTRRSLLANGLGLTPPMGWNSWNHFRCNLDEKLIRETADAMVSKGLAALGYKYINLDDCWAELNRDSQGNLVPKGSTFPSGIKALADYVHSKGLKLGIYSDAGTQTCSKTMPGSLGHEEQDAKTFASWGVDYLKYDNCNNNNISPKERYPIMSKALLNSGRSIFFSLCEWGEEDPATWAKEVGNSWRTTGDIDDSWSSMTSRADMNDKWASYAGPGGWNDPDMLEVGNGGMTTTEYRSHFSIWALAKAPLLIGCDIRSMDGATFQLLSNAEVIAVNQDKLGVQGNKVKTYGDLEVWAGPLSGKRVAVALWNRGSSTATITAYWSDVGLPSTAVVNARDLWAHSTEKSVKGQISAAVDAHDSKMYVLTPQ
Method in brief: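 Green coffee bean enzyme (2 nM final) was incubated with compounds (0.7 nM to 77 uM) and 4-methylumbelliferyl alpha-D-galactopyranoside (80 uM final) in 50 mM citric acid, 0.005% Tween-20, pH 4.5, 20 min at room temperature; AC50 from Hill fits.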

[15] = biological target: Alpha-galactosidase A (Homo sapiens) (UniProt P06280); experiment: Counterscreen for Glucocerebrosidase Inhibitors: qHTS Assay for Human alpha-Galactosidase at pH 4.5 (AID 992); further: 0% is about no effect
Chain of Alpha-galactosidase A (Homo sapiens) (P06280 whole entry, looked up): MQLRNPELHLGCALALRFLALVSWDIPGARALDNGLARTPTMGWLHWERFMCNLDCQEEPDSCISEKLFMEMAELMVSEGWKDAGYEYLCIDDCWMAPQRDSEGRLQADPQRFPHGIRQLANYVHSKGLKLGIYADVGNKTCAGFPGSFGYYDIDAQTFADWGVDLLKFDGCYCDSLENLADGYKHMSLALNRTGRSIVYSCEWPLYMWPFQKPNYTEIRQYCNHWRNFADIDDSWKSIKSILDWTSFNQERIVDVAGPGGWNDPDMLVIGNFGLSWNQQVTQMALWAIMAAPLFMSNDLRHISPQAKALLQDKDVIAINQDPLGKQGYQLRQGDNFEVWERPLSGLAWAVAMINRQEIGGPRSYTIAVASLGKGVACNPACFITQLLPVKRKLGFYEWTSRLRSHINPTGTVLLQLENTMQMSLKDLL
Method in brief: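 Human enzyme (2 nM) with 80 uM 4-methylumbelliferyl alpha-D-galactopyranoside in 50 mM citric acid, 0.005% Tween-20, pH 4.5, 20 min at room temperature. Compounds 0.7 nM–77 uM; fluorescence Ex 365/Em 440 after pH 10 stop; AC50 from Hill fits.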

[16] = biological target: alpha-glucosidase (Oryza sativa, rice) (UniProt Q653V4); experiment: Counterscreen for Glucocerebrosidase Inhibitors: qHTS Assay for Rice alpha-Glucosidase at pH 5.0 (AID 997);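 further: 0% = full activity with enzyme and -100% = basal without enzyme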
Method in brief: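 Rice alpha-glucosidase (4 nM final) with 400 uM 4-methylumbelliferyl-alpha-D-glucopyranoside in citrate buffer pH 5.0, 20 min at room temperature, stopped at pH 10; fluorescence 365/440 nm, compounds 0.7 nM–77 uM, AC50 from Hill fits.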

[17] = biological target: Alpha-galactosidase (Coffea arabica) (UniProt Q42656); experiment: Counterscreen for Glucocerebrosidase Inhibitors: qHTS Assay for Coffee Bean alpha-Galactosidase at pH 5.9 (AID 998);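 further: plate controls were uninhibited enzyme for no effect and no-enzyme basal signal for full effect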
Method in brief: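 Green coffee bean enzyme (2 nM final) was incubated with compounds (0.7 nM–77 uM) and 4-methylumbelliferyl alpha-D-galactopyranoside (80 uM) in citrate buffer pH 5.9, 20 min at room temperature. High-pH stop; fluorescence 365/440 nm; AC50 from Hill fits.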

[18] = biological target: Glucocorticoid receptor (Homo sapiens) (UniProt P04150); experiment: GR-EFC Redistribution (AID 451; calls by dose curve; further: potency means the concentration at half of the fitted maximal effect); settings: CHO-K1 GR-EFC translocation, beta-gal luminescence, 2 h
Method in brief: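 CHO-K1 cells stably expressing nuclear-localized β-gal enzyme acceptor and GR fused C-terminally to the enzyme donor fragment; ligand-driven nuclear translocation restores β-gal by complementation. Compounds titrated up to 46 uM final, 2 h at 37 °C; luminescence read.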

[19] = biological target: Guanine nucleotide-binding protein G(i) subunit alpha-1 (Homo sapiens) (UniProt P63096); experiment: qHTS Assay for Inhibitors of RGS12 GoLoco Motif Activity (Green Fluorophore) (AID 879);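 further: 0% = labeled peptide with Gαi1 and full inhibition = labeled peptide alone without protein; negative values mean loss of peptide binding seen as reduced polarization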
Chain of Guanine nucleotide-binding protein G(i) subunit alpha-1 (Homo sapiens) (P63096 whole entry, looked up): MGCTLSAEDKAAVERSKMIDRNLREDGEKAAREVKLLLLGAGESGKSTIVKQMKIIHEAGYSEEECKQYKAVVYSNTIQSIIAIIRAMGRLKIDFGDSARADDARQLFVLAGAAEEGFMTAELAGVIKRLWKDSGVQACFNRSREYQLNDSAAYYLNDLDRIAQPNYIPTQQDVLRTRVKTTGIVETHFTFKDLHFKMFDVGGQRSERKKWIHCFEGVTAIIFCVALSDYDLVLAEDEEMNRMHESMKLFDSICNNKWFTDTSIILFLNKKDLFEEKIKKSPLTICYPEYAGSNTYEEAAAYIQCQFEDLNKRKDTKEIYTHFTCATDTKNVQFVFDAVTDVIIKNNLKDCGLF
Method in brief: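 Fluorescence polarization assay: 50 nM Gαi1 with 10 nM FITC-labeled RGS12 GoLoco peptide in 10 mM Tris pH 7.5, 150 mM NaCl, 0.1 mM GDP, 0.05% NP40, 10 min at room temperature with compound.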

[20] = biological target: Muscarinic acetylcholine receptor M1 (Rattus norvegicus) (UniProt P08482); experiment: qHTS Assay for Antagonists of Acetylcholine Muscarinic M1 Receptor: Measurement of IP-One Response (AID 944); further: nearly all actives have a fitted effect of over 75% in size
Method in brief: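 CHO cells expressing rat M1 receptor, recovered overnight, were pre-incubated 10 min with compound, then stimulated 30 min with carbachol at EC80 (200 nM) in LiCl-containing buffer, pH 7.4. IP1 accumulation was read by HTRF (620/665 nm).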

[21] = biological target: Cytochrome P450 2C19 (Homo sapiens) (UniProt P33261); experiment: qHTS Assay for Inhibitors and Substrates of Cytochrome P450 2C19 (AID 899); further: potency means the concentration at half of the fitted maximal effect; nearly all actives have a fitted effect of over 60% in size
Method in brief: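 Human CYP2C19 (5nM) with Luciferin-H EGE at 10uM (its KM) in 50mM KPO4 was preincubated with compound for 10 min at 37C. NADPH regeneration started a 60 min 37C reaction. Luciferin was read by luminescence, normalized to 57uM ketoconazole.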

COc1cccc(CN2CCN(C(=O)COc3ccc4ccccc4c3)CC2)c1
inactive: activity change, negative = inhibition [1] 2% | activity change, negative = inhibition [2] 13.9% | outcome [3] | Potency [4] > 20.6 µM

CCN(CC)C(=O)N[C@H]1C[C@H]2c3cccc4[nH]cc(c34)C[C@@H]2N(C)C1
inactive: activity change, negative = inhibition [1] 9.81% [at 38 µM] | Potency [5] | activity change, negative = inhibition [2] 3.16% [at 38 µM] | outcome [3] | outcome [6] | outcome [7] | Potency [8] | Potency [9] | Potency [10] | Potency [11] | Potency [12] | outcome [13] | outcome [14] | outcome [15] | outcome [16] | outcome [17]

COCCOC(=O)c1c(N)n(Cc2ccco2)c2nc3ccccc3nc12
inactive: activity change, negative = inhibition [1] -12.5% | activity change, negative = inhibition [2] 16.1% | outcome [3] | Potency [4] > 20.6 µM

C[C@H](N)c1cccc(Cl)c1Cl
active: Potency [5] 1.26 µM
inactive: activity change, negative = inhibition [1] 19.1% [at 38 µM] | activity change, negative = inhibition [2] 7.99% [at 38 µM] | Potency [4] > 46 µM | Potency [18] > 46 µM | outcome [6] | outcome [7] | Potency [19] | Potency [20] | Potency [12] | outcome [13] | outcome [14] | outcome [15] | outcome [16] | outcome [17]

O=c1[nH]c(O)c(C=NC2CCN(Cc3ccccc3)CC2)c(=O)[nH]1
inactive: activity change, negative = inhibition [1] 5.09% | activity change, negative = inhibition [2] -19.6% | outcome [3] | Potency [4] > 20.6 µM

CCN1C[C@]2(C)CC[C@@H](O)[C@]34[C@@H]5CC6[C@@H](OC)C[C@@](O)([C@H]5[C@@H]6O)[C@@H](C[C@@H]23)[C@H]14
inactive: activity change, negative = inhibition [1] 5.54% [at 38 µM] | Potency [5] | activity change, negative = inhibition [2] 6.29% [at 38 µM] | outcome [3] | Potency [4] > 46 µM | Potency [18] > 46 µM | outcome [7] | Potency [19] | Potency [10] | Potency [11] | Potency [20] | Potency [12] | outcome [13] | outcome [14] | outcome [15] | outcome [16] | outcome [17]

CCCC12CN3CN(C1)CC(CCC)(C3)C2O (stereo not drawn)
inactive: activity change, negative = inhibition [1] 21.7% | activity change, negative = inhibition [2] -5.01% | outcome [3] | Potency [4] > 20.6 µM

O=C(CCCN1CCC2(CC1)C(=O)N(CCc1ccc(N=C=S)cc1)CN2c1ccccc1)c1ccc(F)cc1
inactive: activity change, negative = inhibition [1] -2.99% [at 38 µM] | Potency [5] | outcome [3] | Potency [4] > 46 µM | Potency [18] > 46 µM | outcome [6] | outcome [7] | Potency [8]
active: Potency [21] 3.16 µM

Source: PubChem BioAssay (NCATS)
